Measurements from PubChem BioAssay AID743060 (The Scripps Research Institute Molecular Screening Center, 2013).

assay: inhibitors of T. brucei MetRS aminoacylation, late-stage follow-up, biochemical, radioactivity, round 1 (AID 743060); conditions: purified enzyme, radiolabel aminoacylation, scintillation, 2 h; at 1 µM; stronger effect = higher value

Row | SMILES | inhibition
1 | COCCc1nc2ccc(C(=O)NCCc3nc4ccc(OC)cc4[nH]3)cc2o1 | -1.44%
2 | COc1ccccc1NS(=O)(=O)c1cccc(NC(=O)Nc2ccccc2)c1 | 57%
3 | CC(=O)c1c[nH]c(C(=O)NCc2cccc(C(F)(F)F)c2)c1 | 44.6%
4 | O=C(NCc1nc2ccccc2[nH]1)C1=C[C@@H](c2ccc(Br)cc2)C[C@@H](OCCCCO)O1 | 84.2%
5 | O=C(C(=O)N1CCOCC1)c1cn(CC(=O)N2CCCc3ccccc32)c2ccccc12 | -6%
6 | COc1ccc(NC(=O)CSc2nnc3c4cc(C)ccc4n(C)c3n2)cc1 | -3.06%
7 | O=C(NCc1nc2ccccc2[nH]1)C1=C[C@H](C2CC2)C[C@H](OCc2ccc(CO)cc2)O1 | -3.3%
8 | CCN(CC)C(=O)C(=O)c1cn(CC(=O)Nc2cccc(C(F)(F)F)c2)c2ccccc12 | 95.4%
9 | CCN(CC)C(=O)C(=O)c1cn(CC(=O)N(CC)c2ccccc2)c2ccccc12 | -3.75%
10 | O=C1CC(NCCc2ccccc2)C(=O)N1c1ccc(Br)cc1 (stereo not given) | -6.51%
11 | Cc1cccc(C(=O)NCCc2nc3ccccc3n2CCOc2ccccc2)c1 | 1.66%
12 | O=C(CSC1CC(=O)N(c2cccc(Cl)c2)C1=O)Nc1ccc(Br)cc1 (stereo not given) | 23.7%
13 | O=C(NCc1nc2ccccc2[nH]1)C1=C[C@@H](c2ccc(Br)cc2)C[C@@H](OCc2ccc(CO)cc2)O1 | 62.1%
14 | COc1ccc(CCN(C(=S)Nc2ccccc2)C2CC(=O)N(c3ccc(Cl)cc3)C2=O)cc1 (stereo not given) | 92.7%
15 | CC(C)(C)[C@@H]1C=C(C(=O)NCc2nc3ccccc3[nH]2)O[C@H](OCc2ccc(CO)cc2)C1 | 30.8%
16 | Cc1cccc(NC(=O)C2CC(=O)n3c(nc4ccccc43)N2)c1 (stereo not given) | 3%
17 | Cn1c(CCNC(=O)c2ccc(Cl)cc2)nc2ccccc21 | 10.9%
18 | COc1ccccc1NC(=O)CSc1nnc2c(n1)[nH]c1ccc(C)cc12 | 19.1%
19 | O=C(CCC(=O)Nc1cccc([N+](=O)[O-])c1)NN=Cc1cccs1 | 6.25%
20 | Cc1cc2cc(C(=O)N3CCCC(c4nc5ccccc5[nH]4)C3)ccc2o1 (stereo not given) | 20.3%
